About 83,000 compounds went through this panel and 20% of them were active in at least one assay; those are over-represented in the sample as a whole.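 Interpretation: 100, growth as untreated; towards 0, rising growth inhibition; 0, no net growth; 0 to -100, cell death. Compounds scoring below 10 were considered active.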 The source made the active and inactive calls.
What was measured:
Test in all cases: NCI-60 one-dose screen, 48 h (100 = growth as untreated, 0 = no growth, -100 = all killed)
Settings in all cases: 10 µM unless noted
SK-MEL-2 melanoma = test system: SK-MEL-2 melanoma
EKVX NSCLC = test system: EKVX NSCLC
SN12C renal = test system: SN12C renal
UO-31 renal = test system: UO-31 renal
TK-10 renal = test system: TK-10 renal
ACHN renal = test system: ACHN renal
CAKI-1 renal = test system: CAKI-1 renal
A498 renal = test system: A498 renal
CCRF-CEM leukemia = test system: CCRF-CEM leukemia
MOLT-4 leukemia = test system: MOLT-4 leukemia

Measured: growth

Oc1ccc(N=Nc2nccs2)c(O)c1
inactive: SK-MEL-2 melanoma 97.7% | EKVX NSCLC 41.4% | SN12C renal 73.7% | UO-31 renal 39.2% | TK-10 renal 60.3% | ACHN renal 30.3% | CAKI-1 renal 25.9% | A498 renal 225% | CCRF-CEM leukemia 19.5% | MOLT-4 leukemia 11.8%

Cc1ccc(NCCN2CCCCC2)c2c(=O)c3ccccc3sc12
inactive: SK-MEL-2 melanoma 45.6% | EKVX NSCLC 68.6% | SN12C renal 32% | TK-10 renal 42.6% | ACHN renal 15.9% | CAKI-1 renal 38.6% | A498 renal 28.3% | CCRF-CEM leukemia 30.2% | MOLT-4 leukemia 11.4%
active: UO-31 renal -16.6%

CCN(CC)CCSC(=O)C(O)(c1ccccc1)C1CCCC1 (stereo not given)
inactive: SK-MEL-2 melanoma 106% | EKVX NSCLC 120% | SN12C renal 99.8% | UO-31 renal 78.1% | TK-10 renal 120% | ACHN renal 105% | CAKI-1 renal 92% | A498 renal 95.7% | CCRF-CEM leukemia 118% | MOLT-4 leukemia 91.3%

CCN(CC)c1ccc2cc(C(Nc3ccc(Cl)cc3)c3nnnn3C(C)(C)C)c(=O)oc2c1 (stereo not given)
inactive: SK-MEL-2 melanoma 89.5% | EKVX NSCLC 81.4% | SN12C renal 89.6% | UO-31 renal 71.8% | TK-10 renal 85.7% | ACHN renal 92.4% | CAKI-1 renal 73.1% | A498 renal 81% | CCRF-CEM leukemia 93.5% | MOLT-4 leukemia 63.5%

Cc1ccc(NC(=S)/N=c2/n(-c3ccccc3)nc3n2CCN3C2=NCCN2)cc1
inactive: SK-MEL-2 melanoma 109% | EKVX NSCLC 113% | SN12C renal 100% | UO-31 renal 92.4% | TK-10 renal 97.5% | ACHN renal 106% | CAKI-1 renal 86% | A498 renal 81.2% | CCRF-CEM leukemia 102% | MOLT-4 leukemia 98.8%

O=C(Nc1ccc(Oc2ccc(F)cc2)c(Cl)c1)c1cccnn1
inactive: SK-MEL-2 melanoma 77.7% | EKVX NSCLC 75% | SN12C renal 63.8% | UO-31 renal 55% | TK-10 renal 64.4% | ACHN renal 73.7% | CAKI-1 renal 54.8% | A498 renal 61.1% | CCRF-CEM leukemia 75.1% | MOLT-4 leukemia 59.8%

O=c1cc(-c2ccccc2)oc2c(O)c(O)ccc12
inactive: SK-MEL-2 melanoma 85.4% | EKVX NSCLC 90% | SN12C renal 68.7% | UO-31 renal 36.2% | TK-10 renal 75.2% | ACHN renal 40.1% | CAKI-1 renal 37.4% | A498 renal 73.1% | CCRF-CEM leukemia 41.6% | MOLT-4 leukemia 55.9%

C=C(C)[C@@H]1CC[C@]2(C)[C@H](C(=O)C=C3[C@@H]4C[C@](C)(C(=O)N5CCN(C)CC5)CC[C@]4(C)CC[C@]32C)[C@@]1(C)CCC#N
active: SK-MEL-2 melanoma -78.6% [100 µM] | EKVX NSCLC -20.8% [100 µM] | SN12C renal -86.9% [100 µM] | UO-31 renal -100% [100 µM] | TK-10 renal -87.8% [100 µM] | ACHN renal -93.7% [100 µM] | CAKI-1 renal -96.2% [100 µM] | A498 renal -73.7% [100 µM] | CCRF-CEM leukemia -34% [100 µM] | MOLT-4 leukemia -45.9% [100 µM]

CCOc1ccc2sc(NS(=O)(=O)c3ccc(N)cc3)nc2c1
inactive: SK-MEL-2 melanoma 109% | EKVX NSCLC 103% | SN12C renal 98.2% | UO-31 renal 91.2% | TK-10 renal 124% | ACHN renal 108% | CAKI-1 renal 89.4% | A498 renal 115% | CCRF-CEM leukemia 99.1% | MOLT-4 leukemia 104%

O=C(OCc1ccc2c(Cl)cc(Cl)c(O)c2n1)N1CCN(C(=O)c2cc3cc(F)ccc3[nH]2)CC1
active: A498 renal -13.1%
inactive: SK-MEL-2 melanoma 22.9% | EKVX NSCLC 94.5% | SN12C renal 30.1% | UO-31 renal 33.4% | TK-10 renal 63.7% | ACHN renal 26.7% | CAKI-1 renal 14.8% | CCRF-CEM leukemia 13.4% | MOLT-4 leukemia 17.3%

Cc1ccc(-c2cc(-c3ccc(C)cc3)nc(N3CCN(CCNc4ccnc5cc(Cl)ccc45)CC3)n2)cc1
active: UO-31 renal -27.8% | TK-10 renal 0.923% | CCRF-CEM leukemia 8.72%
inactive: SK-MEL-2 melanoma 65.4% | EKVX NSCLC 74% | SN12C renal 34.7% | ACHN renal 72.9% | CAKI-1 renal 32.7% | A498 renal 47.1% | MOLT-4 leukemia 38.9%

COc1ccc(/C=C/C=C\C(=O)c2ccc(-n3ccnc3)cc2)cc1
inactive: SK-MEL-2 melanoma 108% | EKVX NSCLC 96.6% | SN12C renal 90.7% | UO-31 renal 73.9% | TK-10 renal 96.3% | ACHN renal 94.4% | CAKI-1 renal 90.9% | A498 renal 73.3% | CCRF-CEM leukemia 80.2% | MOLT-4 leukemia 75%

CC1(C)S[C@@H]2[C@H](NC(=O)[C@H](C(=O)O)c3cccs3)C(=O)N2[C@H]1C(=O)O
inactive: SK-MEL-2 melanoma 98.2% | EKVX NSCLC 93.1% | SN12C renal 104% | UO-31 renal 85.6% | TK-10 renal 103% | ACHN renal 95.2% | CAKI-1 renal 93.2% | A498 renal 118% | CCRF-CEM leukemia 105% | MOLT-4 leukemia 125%

COCCCNc1nc(NC(=O)c2cc(Br)cc(C(F)(F)F)c2)cc(-c2cccnc2)n1
inactive: SK-MEL-2 melanoma 80.6% | EKVX NSCLC 96% | SN12C renal 89.1% | UO-31 renal 60.6% | TK-10 renal 95.8% | ACHN renal 87.4% | CAKI-1 renal 81.4% | A498 renal 76.2% | CCRF-CEM leukemia 80.8% | MOLT-4 leukemia 80.1%

CCOC(=O)c1c[nH]c2cc(OCC3CC3)c(OCC3CC3)cc2c1=O
inactive: SK-MEL-2 melanoma 119% | EKVX NSCLC 116% | SN12C renal 108% | UO-31 renal 86.5% | TK-10 renal 126% | ACHN renal 105% | CAKI-1 renal 104% | A498 renal 94.1% | CCRF-CEM leukemia 91.3% | MOLT-4 leukemia 109%

O=C(CCN1CCCCC1)c1ccc(Cl)cc1
inactive: SK-MEL-2 melanoma 104% | EKVX NSCLC 101% | SN12C renal 111% | UO-31 renal 96% | TK-10 renal 103% | ACHN renal 110% | CAKI-1 renal 95.2% | A498 renal 79.5% | CCRF-CEM leukemia 93.6% | MOLT-4 leukemia 108%

O=C(Nc1ccc(F)cc1)c1ccccc1
inactive: SK-MEL-2 melanoma 106% | EKVX NSCLC 101% | SN12C renal 102% | UO-31 renal 94.3% | TK-10 renal 95.7% | ACHN renal 101% | CAKI-1 renal 91.6% | A498 renal 92.4% | CCRF-CEM leukemia 100% | MOLT-4 leukemia 97.8%

O=C(Nc1cccc(F)c1)c1cc(=O)[nH]c2cc(Br)ccc12
inactive: SK-MEL-2 melanoma 41.2% | EKVX NSCLC 63% | SN12C renal 60% | UO-31 renal 51.5% | TK-10 renal 69.8% | ACHN renal 57% | CAKI-1 renal 33.8% | A498 renal 30.8% | CCRF-CEM leukemia 58.8% | MOLT-4 leukemia 45.8%

C[C@@H](NC(=O)[C@@H](CC(=O)N1CCC(N2CCCCC2)CC1)N1C(=O)[C@@H](N2C(=O)OC[C@@H]2c2ccccc2)[C@H]1/C=C/c1cccc(Cl)c1)c1ccccc1
inactive: SK-MEL-2 melanoma 96.8% | EKVX NSCLC 66.5% | SN12C renal 84.4% | UO-31 renal 58.9% | TK-10 renal 78.9% | ACHN renal 91.6% | CAKI-1 renal 69.7% | A498 renal 84.6% | CCRF-CEM leukemia 50.1% | MOLT-4 leukemia 26.7%

O=C1Cc2c(sc3c(F)cccc23)C(c2ccccc2[N+](=O)[O-])N1 (stereo not given)
inactive: SK-MEL-2 melanoma 126% | EKVX NSCLC 85.2% | SN12C renal 99.1% | UO-31 renal 69.6% | TK-10 renal 142% | ACHN renal 101% | CAKI-1 renal 75.1% | A498 renal 115% | CCRF-CEM leukemia 110% | MOLT-4 leukemia 106%

CCN(CC)c1ccc2cc(C(Nc3ccc(Br)c(C(F)(F)F)c3)c3nnnn3C(C)(C)C)c(=O)oc2c1 (stereo not given)
inactive: SK-MEL-2 melanoma 89.9% | EKVX NSCLC 87.7% | SN12C renal 90.4% | UO-31 renal 74% | TK-10 renal 83.9% | ACHN renal 99.1% | CAKI-1 renal 85% | A498 renal 67.6% | CCRF-CEM leukemia 92.1% | MOLT-4 leukemia 69.6%

CCc1ccc(-c2ccc(COc3ccc(CC4SC(=O)NC4=O)cc3)cc2)cc1 (stereo not given)
inactive: SK-MEL-2 melanoma 71.6% | EKVX NSCLC 63% | SN12C renal 74.5% | UO-31 renal 61.1% | TK-10 renal 92.8% | ACHN renal 69.5% | CAKI-1 renal 51% | A498 renal 100% | CCRF-CEM leukemia 61.3% | MOLT-4 leukemia 58.5%

CC(C)=CCC[C@](C)(O)[C@H]1CC[C@]2(C)[C@@H]1CC[C@@H]1[C@@]3(C)CC/C(=N/O)C(C)(C)[C@@H]3CC[C@]12C
active: SK-MEL-2 melanoma -23.2% [100 µM] | EKVX NSCLC 2.6% [100 µM] | SN12C renal -42.4% [100 µM] | UO-31 renal -17.7% [100 µM] | TK-10 renal -39.1% [100 µM] | ACHN renal -72% [100 µM] | CAKI-1 renal -58.4% [100 µM] | A498 renal -15.7% [100 µM] | MOLT-4 leukemia 2.24% [100 µM]
inactive: CCRF-CEM leukemia 23.1% [100 µM]

CCNC(=O)N1CCc2c(Cl)c3c(c(OC)c2[C@@H]1[C@H]1OCc2c1ccc(OC)c2OC)OCCO3
inactive: SK-MEL-2 melanoma 22.8% | EKVX NSCLC 48.7% | SN12C renal 38.1% | UO-31 renal 34.2% | TK-10 renal 47.7% | ACHN renal 31.5% | CAKI-1 renal 24.3% | CCRF-CEM leukemia 12.3% | MOLT-4 leukemia 30.8%
active: A498 renal -20.6%

C=C(C)[C@@H]1CC[C@]2(C(N)=O)CC[C@]3(C)[C@H](CC[C@@H]4[C@@]5(C)C/C(=C/c6cccnc6)[C@H](O)C(C)(C)[C@@H]5CC[C@]43C)[C@@H]12
inactive: EKVX NSCLC 33.8% [100 µM] | SN12C renal 20% [100 µM] | UO-31 renal 12.2% [100 µM] | TK-10 renal 32.5% [100 µM] | CAKI-1 renal 10.7% [100 µM] | A498 renal 61.9% [100 µM]
active: SK-MEL-2 melanoma -13.2% [100 µM] | ACHN renal 9.24% [100 µM] | CCRF-CEM leukemia 5.5% [100 µM] | MOLT-4 leukemia 1.99% [100 µM]
